This excerpt belongs to a sample that is enriched for hits.
IDE exosite FP = exo-site inhibitors of human insulin-degrading enzyme; AID 1259349; purified IDE, FL-6b probe fluorescence polarization; hits give low values; 17,000 compounds, 6.3% hits; z-score at 20 µM;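 active = z-score of -3 or lower, meaning strong loss of probe binding signal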;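 note: His-tagged human IDE residues 42-1019 made in E. coli with 30 nM FL-6b probe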
Numbers without * were called inactive.

SMILES	IDE exosite FP
C[C@@H]1CN([C@@H](C)CO)C(=O)c2cc(C#Cc3ccccc3)cnc2O[C@@H]1CN(C)C(=O)c1ccccc1	-4*
Cc1cccc(-c2ccc(C3[C@@H]4CN(C(=O)Nc5ccccc5)C[C@H]3N4)cc2)c1 (some centres not stated)	-4.3*
O=C(c1ccccc1F)N1CC(=O)N2[C@H](CO)[C@H](c3ccc(-c4ccc(F)cc4)cc3)[C@H]2C1	3.6
Cc1cccc(-c2ccc([C@@H]3[C@@H](CO)N4CCCCN(S(=O)(=O)c5cccc(C)c5)C[C@H]34)cc2)c1	3.6
O=C(Nc1ccccc1F)N1CC(=O)N2[C@@H](CO)[C@@H](c3ccc(-c4ccc(F)cc4)cc3)[C@@H]2C1	2.5
CN(C)CC#Cc1ccc([C@H]2[C@@H](CO)N3CCCCN(C(=O)CN(C)C)C[C@H]23)cc1	4
C/C=C/c1ccc([C@H]2[C@@H](CO)N(CCC)[C@@H]2CN(CC)C(=O)c2ccccn2)cc1	4
CO[C@@H]1CN(C)C(=O)c2ccc(NC(=O)Nc3ccccc3F)cc2OC[C@H](C)N(CC2CC2)C[C@@H]1C	-0.55
COc1ccccc1-c1ccc([C@H]2[C@@H](CO)N(C(=O)C3CCOCC3)[C@H]2C#N)cc1	-8.3*
Cc1cccc(S(=O)(=O)N2C[C@@H](O)COC[C@@H]3O[C@H](CC(=O)Nc4ccccc4)CC[C@H]32)c1	1.9
O=C(C1CC1)N1CC(=O)N2[C@H](CO)[C@@H](c3ccc(C#Cc4cccc(F)c4)cc3)[C@@H]2C1	-5.7*
O=C(Nc1ccccc1F)N1CCCCN2[C@H](C1)[C@@H](c1ccc(C#Cc3cccnc3)cc1)[C@@H]2CO	-5.1*
COc1ccc(-c2ccc([C@H]3[C@H](CO)N4C(=O)CN(C(=O)C5CCOCC5)C[C@@H]34)cc2)cc1	-1.1
CO[C@H]1CN(C)C(=O)c2cc(NC(=O)Nc3c(C)noc3C)ccc2OC[C@@H](C)NC[C@@H]1C	-0.39
C/C=C/c1ccc([C@@H]2[C@@H](CO)N3C(=O)CN(C(=O)NC4CCCC4)C[C@@H]23)cc1	-3.2*
COc1ccccc1NC(=O)N1CCCCN2[C@H](C1)[C@H](c1ccc(-c3ccc(C)cc3)cc1)[C@@H]2CO	1.2
O=C(C[C@@H]1C[C@@H]2c3cc(NS(=O)(=O)c4ccccc4)ccc3O[C@@H]2[C@@H](CO)O1)N1CCOCC1	1.7
COCC(=O)Nc1ccc2c(c1)C(=O)N(C)C[C@H](OC)[C@@H](C)CN(C(=O)c1ccncc1)[C@H](C)CO2	-0.17
COCC(=O)N1CCCCN2[C@H](CO)[C@@H](c3ccc(C#Cc4ccc(OC)cc4)cc3)[C@H]2C1	1.7
COCC(=O)N1CC(=O)N2[C@H](C1)[C@@H](c1ccc(-c3ccccc3F)cc1)[C@@H]2CO	-2.6
Cc1ccccc1-c1ccc([C@H]2[C@H]3CN(S(C)(=O)=O)CC(=O)N3[C@H]2CO)cc1	-0.36
CCS(=O)(=O)N1CCCCN2[C@H](C1)[C@@H](c1ccc(C#Cc3ccccc3OC)cc1)[C@@H]2CO	-9.5*
COc1ccc2c3c(n(C)c2c1)[C@@H](CO)N(C(=O)Nc1ccc(F)cc1)CC31CN(S(=O)(=O)c2cn(C)cn2)C1	-0.62
N#C[C@H]1[C@H](c2ccccc2C2=CCCCC2)[C@@H](CO)N1C(=O)CN1CCOCC1	-0.14
CCCNC(=O)C[C@@H]1CC[C@H]2[C@@H](COC[C@H](O)CN2Cc2ccncc2)O1	0.72
SMILES	IDE exosite FP
N#C[C@H]1[C@H](c2ccc(-c3cccnc3)cc2)[C@@H](CO)N1C(=O)C1CCOCC1	0.8
O=C(c1ccccn1)N1CC(=O)N2[C@@H](CO)[C@H](c3ccc(C#CCc4ccccc4)cc3)[C@@H]2C1	-1.1
CS(=O)(=O)N1[C@@H](C#N)[C@@H](c2ccc(C#CC3CCCC3)cc2)[C@@H]1CO	0.48
C[C@H]1CN([C@@H](C)CO)C(=O)c2cc(Br)cnc2O[C@H]1CN(C)Cc1ccc(Oc2ccccc2)cc1	-3.5*
CC(C)CC#Cc1ccc([C@@H]2[C@H]3CN(C(=O)Nc4ccc(F)cc4)CC(=O)N3[C@H]2CO)cc1	4.1
COc1ccccc1-c1ccccc1[C@@H]1[C@@H](C#N)N(C(=O)CN(C)C)[C@H]1CO	-0.25
CCCNC(=O)N1[C@@H](C#N)[C@H](c2ccc(C#Cc3ccc(F)cc3)cc2)[C@@H]1CO	2.9
CCC(=O)N1CCCCN2[C@H](CO)[C@@H](c3ccc(-c4cccc(C#N)c4)cc3)[C@@H]2C1	2.8
Cc1ccccc1S(=O)(=O)N1CC[C@@H]2[C@@H](CO)N(C)c3ccc(-c4cccc(F)c4)cc3[C@@H]21	1.7
COc1cccc(-c2ccc([C@@H]3[C@@H](CO)N4CCCCN(C(=O)c5ccc6c(c5)OCO6)C[C@@H]34)cc2)c1	0.95
CN1CCCCN2[C@H](CO)[C@@H](c3ccc(-c4ccccc4)cc3)[C@@H]2C1	0.92
Cc1ccccc1-c1ccc([C@H]2[C@@H](CO)N3CCCCN(C(=O)Nc4ccccc4)C[C@@H]23)cc1	-1.4

Screening results (PubChem)
